# PubChem BioAssay (NCI)
# “And” between values parts separate entries of the source, which are not always exact repeats. Equal values may be shown once. This is part of a sample that, as a whole, favours compounds with a hit. Of some 83,000 tested, about 20% had one in any assay.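 Negative percent growth values reflect cell death: -40 means 40% of the cells present at the start died, and -100 means all died.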 The source made the active and inactive calls.
# Test system: NCI-H322M lung
# Assay: NCI-60 one-dose screen, 48 h (100 = growth as untreated, 0 = no growth, -100 = all killed)
# Settings: 10 µM unless noted
# Description: Growth inhibition of the NCI-H322M human Non-Small Cell Lung tumor cell line is measured as a screen for anti-cancer activity. Cells are grown in 96 well plates and exposed to the test compound for 48 hours. Compounds are tested at a single concentration, which is 10^-5 M for most compounds. The reported endpoint is percent growth (GI% or GIPRCNT), where numbers from 0 - 100% represent growth inhibition, and numbers from -100% - 0 represent cell death. For example, a value of 40 represents 60% growth inhibition. A value of 0 means no net growth occurred over the course of the experiment. A value of -40 indicates 40% of cells at the beginning of the experiment died by the end of the experiment. A value of -100 means all cells are dead at the end of the experiment.
# NCI-60 Human Tumor Cell Lines Screen was performed using the standard one-dose NCI protocol, which is described in more detail at https://dtp.cancer.gov/discovery_development/nci-60/default.htm.
# Compounds with GIPRCNT values below 10 were considered active. Activity score was based on GIPRCNT using the following formula: […]
# Score is 0 for GIPRCNT values of 100 or above, 50 for GIPRCNT values of 0, and 100 for GIPRCNT values of -100.
row,SMILES,growth
1,CC12CCC(O)CC1=CCC1C2CCC2(C)C3=NN=CC3CC12 (stereo not given),118% (inactive)
2,N#CC(=C1SCS1)[N+](=O)[O-],70.7% (inactive)
3,Nc1nc(N)c2cc(Sc3cccc(C(F)(F)F)c3)ccc2n1,37.1% (inactive)
4,CC[n+]1ccc(Nc2ccc(NC(=O)c3ccc(Nc4cc[n+](CC)c5ccc([N+](=O)[O-])cc45)cc3)cc2)cc1,96.8% (inactive)
5,Cc1nnc(N/N=C/c2ccc([N+](=O)[O-])o2)[nH]c1=O,16.6% (inactive)
6,CN=C(N)N/N=C(\c1ccccc1)c1ccc(Br)cc1,0.506% (active)
7,CN1CCC(CN2c3ccccc3Sc3ccccc32)C1 (stereo not given),86.3% (inactive)
8,OC(c1cc(-c2ccc(C(F)(F)F)cc2)nc(C(F)(F)F)c1)C1CCCCN1 (stereo not given),48.2% (inactive) and 29.8% (inactive) and 70.3% (inactive)
9,Oc1ccccc1N=Cc1ccccc1,87.5% (inactive)
10,O=C(c1ccccc1)N(CCCl)C(=O)N(CCCl)C(=O)c1ccccc1,90.2% (inactive)
11,O=C(c1ccccc1)c1ccc(O)c2ncccc12,44.6% (inactive)
12,O=C1Nc2ccc(Br)cc2C1=O,102% (inactive)
13,COc1ccc2nc3cc([N+](=O)[O-])ccc3c(NNc3ccccc3)c2c1,86.9% (inactive)
14,CC(C)(C)c1ccc(CCO)cc1,84.5% (inactive)
15,CC1(C)OCC(COC(c2ccccc2)(c2ccccc2)c2ccccc2)O1 (stereo not given),92.2% (inactive)
16,CCC[CH2][Sn]1([CH2]CCC)[O]C2C(CO)OC(n3ccc(N)nc3=O)C2[O]1 (stereo not given),33.3% (inactive)
17,Clc1ccccc1C(c1ccccc1)(c1ccccc1)n1ccnc1,61.8% (inactive)
18,CC(=O)N1CC(=O)NC1=S,102% (inactive)
19,CC(C)=CCCC(C)C1=C(O)C(=O)C(C)=CC1=O (stereo not given),112% (inactive)
20,CCCCCCCCCCCCSC(=N)N,68.7% (inactive)

row,SMILES,growth
1,CCOc1ccc(Nc2nc3c(s2)C(=O)c2ccccc2C3=O)cc1,105% (inactive)
2,COC1CC(C)C(OC)c2cc(O)cc(c2O)NC(=O)/C(C)=C/C=C\C(C)C(OC(N)=O)/C(C)=C\C(C)C1OC (stereo not given),54.1% (inactive)
3,CCN(CC)CCNc1ccc([N+](=O)[O-])c2sc3ccccc3c(=O)c12,14.2% (inactive)
4,CC1(C)OC2C(COC(c3ccccc3)(c3ccccc3)c3ccccc3)OC(c3c[nH]c4c(N)ncnc34)C2O1 (stereo not given),71.3% (inactive)
5,CCCCCCCCCCCC1=NCCCN1CCCC,98.1% (inactive)
6,Cc1cc2nc(CC(=O)c3ccncc3)c(=O)[nH]c2cc1C,95.9% (inactive)
7,CCOc1ccc2c(c1)/C(=C\C=C\C1CC(C)C3CC(OCC)CCC3N1CC)CC(C)N2CC (stereo not given),4.18% (active)
8,CCOC(=O)NC(/C=C/c1ccccc1)NC(=O)OCC,104% (inactive)
9,O=C(Nc1ccc(Cl)c(Cl)c1)Nc1ccccc1O,87.3% (inactive)
10,O=C(C[P+](c1ccccc1)(c1ccccc1)c1ccccc1)c1ccccc1,92.2% (inactive)
11,O=[N+]([O-])c1ccc2c(c1)Cc1ccccc1-2,106% (inactive)
12,Nc1nc2ncc(CNc3ccc(C(=O)NC(CCC(=O)NC(CCC(=O)NC(CCC(=O)NC(CCC(=O)NC(CCC(=O)O)C(=O)O)C(=O)O)C(=O)O)C(=O)O)C(=O)O)cc3)nc2c(=O)[nH]1 (stereo not given),97.5% (inactive)
13,Oc1cc(Cl)ccc1Cc1ccc(Cl)cc1O,97% (inactive)
14,CCCCC(CCc1ccc([N+](=O)[O-])cc1)(C(C)=O)C(=O)OCC (stereo not given),108% (inactive)
15,O=C1C=CC(=O)N1c1ccc(O)cc1,105% (inactive)
16,CCOc1ccc(C(CN2CCOCC2)C(C)=O)cc1OC (stereo not given),117% (inactive)
17,COc1cc(NCc2ccc3nc(N)nc(N)c3c2C)cc(OC)c1OC (tested in a mixture with another compound),51.9% (inactive)
18,COC1=CC(=O)c2c(O)c3c(c(O)c2C1=O)CC(C)(O)OC3 (stereo not given),5.37% (active)
19,NNc1ccc(Cl)cc1Cl,77.3% (inactive)
20,O=C(O)c1ccc2c(c1)C(=O)c1ccccc1C2=O,102% (inactive)
